# HCV inhibitor: qHTS Assay for Inhibitors of Hepatitis C Virus (HCV) | 340,000 tested, 3.4% active | AID 651820, 2012 | Huh7.5.1 HCVcc-Cre infection, luciferase reporter, 44 h | Potency, µM (doses to about 41.8 µM), for the others: top-dose activity change, negative = inhibition, usual class: inhibitors
#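 After 44 h co-culture of compound, cells and HCVcc-Cre (~0.5 moi), substrate is added for 15 min at room temperature and luciferase measured over 15 sec. Cells were seeded at 1,000/well and pre-cultured 4 h.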
# FMDV antiviral: High Throughput Screening for Foot and Mouth Disease Virus Antivirals | FMDV antiviral cell-based qHTS | Potency, µM (top dose mostly 57.9 µM), without a hit: top-dose activity change, negative = inhibition, usual class: inhibitors | 410,000 tested, 1.2% active | AID 1159524, 2015; calls by dose curve; tested in HEK293T cells; further: read-out not given here; nearly all actives have a fitted effect of over 45% in size
# RE007 growth inh: qHTS Assay for Inhibitors of the HIV-1 protein Vpr; AID 651644, 2012; S. pombe RE007 Vpr strain, BacTiter-Glo ATP luminescence, 24 h; 360,000 tested, 0.21% active; Potency, µM (doses to about 92.2 µM), inactives show at the highest dose activity change, negative = less growth, hits mostly inhibitors; active means well fitted falling curve with a large enough effect; inconclusive means small, poorly fitted or top-dose-only effect; inactive means no such curve, though single readings can be large or run the other way; further: nearly all actives have a fitted effect of over 50% in size
#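 Fission yeast RE007 carrying one integrated HIV-1 vpr copy, seeded at OD 0.01 in PMG+AL medium with 23 nL pinned compound. Grown 24 h at 30 degrees; viability read by BacTiter-Glo luminescence after 5 min.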
# MARV entry inh: qHTS for inhibitors of binding or entry into cells for Marburg Virus. Marburg virus pseudotyped entry inhibition, cell reporter. Potency, µM (doses to about 37.8 µM), inactives show at the highest dose activity change, negative = inhibition, usual class: inhibitors. 300,000 tested, 1.8% active. AID 540276, 2011; calls by dose curve; tested in HEK293 cells
# Sm TGR block: qHTS Assay for the Inhibitors of Schistosoma Mansoni Peroxiredoxins; Schistosoma mansoni thioredoxin glutathione reductase (TGR), Q962Y6; purified TGR, DTNB reduction, TNB absorbance 405 nm; Potency, µM (highest dose often 114 µM), for inactives: at the highest dose activity change, negative = inhibition, hits mostly inhibitors; 360,000 tested, 3% active; AID 485364, 2010; further: nearly all actives have a fitted effect of over 60% in size
#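 Kinetic colorimetric format: TGR-catalysed, NADPH-driven DTNB reduction monitored via TNB absorbance. Enzyme dispensed at 20 nM; compound exposure 15 min at room temperature before reaction start.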
# LASV entry inh: qHTS for Inhibitors of binding or entry into cells for Lassa Virus | Lassa virus pseudotype entry inhibition, cell reporter | Potency, µM (series often up to 37.9 µM), inactives show top-dose activity change, negative = inhibition, usual class: inhibitors | 300,000 tested, 1.2% active; calls by dose curve; tested in HEK293 cells; further: nearly all actives have a fitted effect of over 50% in size
# Starred values were filed as active, the others as inactive; u = inconclusive; x = not tested or not shown; [ ] = another dose, or the depositor's remark. The list is not random: actives were taken first. Their share in the collection is about 7.2%. Unless noted, the call rests on the fitted dose curve; in most records, active means well fitted curve in the direction sought with a large enough effect; inconclusive means small, poorly fitted or top-dose-only effect, or another doubt; inactive means no such curve, though single readings can be large; an effect the other way counts as inactive or inconclusive. On the % scale 0 is the no-effect control and ±100 the full control effect; potency means the concentration at half of the fitted maximal effect.
SMILES,HCV inhibitor,FMDV antiviral,RE007 growth inh,MARV entry inh,Sm TGR block,LASV entry inh
Cc1cc(C(=O)O)ccc1N=Cc1c(O)ccc2ccccc12,-17%,-18%,-13%,13%,50µM*,u
CCOc1ccc(-n2cc(-c3ccccc3)c3c(N4CCOCC4)ncnc32)cc1,11µM*,u,-10%,u,x,u
COc1ccc(Cl)cc1NC(=O)c1c(NCc2ccc(C)o2)sc2c1CCC(C)C2 (stereo unspecified),x,-2%,x,x,u,15%[46.1 µM]
COCC(=O)Nc1cc(C(=O)N2CCCC(C(C)=O)C2)cc2nc(-c3ccccc3)n(C)c12 (stereo unspecified),x,-8%,x,x,x,x
CCCCCC(=O)N1C[C@H](n2cc(C3CC3)nn2)[C@@H](O)C[C@H]1c1ccc(Cl)cc1,x,x,x,x,x,-37%[46.1 µM]
Cc1ccc2nc(-c3ccccc3)cc(C(=O)N(C)CC(=O)Nc3ccccc3Br)c2c1,u,-15%,1%,11µM*,-6%,u
Cc1ccc(CNC(=O)c2sc3nc4n(c(=O)c3c2C)CCCC4)cc1,x,14%,x,x,56µM*,u
Cc1ccc(C(=O)Nc2nc(COc3ccccc3)cs2)s1,11µM*,x,4%,-20%,7%,-45%
CN(c1ccccc1)S(=O)(=O)c1ccc(Cl)c(C(=O)Nc2ccccc2N2CCOCC2)c1,11µM*,-27%,2%,u,-7%,u
COc1cc2cc(CN(Cc3nnnn3Cc3ccco3)C3CCCCC3)c(=O)[nH]c2cc1OC,-7%,-24%,20%,u,13µM*,-12%
Cn1c(=O)n(C)c2cc([N+](=O)[O-])c(N3CCN(C(=O)c4cccc(Cl)c4)CC3)cc21,u,35µM*,-3%,u,3%,u
CN(c1ccccc1)S(=O)(=O)c1cccc(C(=O)N2CCN(c3ccccn3)CC2)c1,-17%,40µM*,-2%,-22%,-2%,u
CCN(c1ccccc1)S(=O)(=O)c1ccc(C(=O)Nc2cccc(C)n2)cc1,11µM*,u,-4%,x,-13%,x
COc1cc(CNCCSc2nnnn2C)cc(Br)c1OCc1ccc(F)cc1,10µM*,u,1%,u,-17%,-12%
c1ccc2nc(-c3ccc4c(c3)OCO4)ccc2c1,-9%,10%,-29%,x,2%,x
O=C(Nc1cccc([N+](=O)[O-])c1)c1cc2ccccc2cc1O,5.6µM*,-15%,-14%,x,7%,x
COc1ccc(CCNC(c2ccc(F)cc2)c2nnc(-c3ccccc3Cl)o2)cc1OC (stereo unspecified),x,u,x,13µM*,1%,-28%[46.1 µM]
C[C@@H]([C@H](O)c1ccc(O)cc1)N1CCC(Cc2ccccc2)CC1,x,-26%,x,21µM*,x,x
Cc1ccc(C)c(N2CCN(CCCNC(=O)c3cnn(-c4cccc(Cl)c4)c3C3CCN(C(=O)OC(C)(C)C)CC3)CC2)c1,x,-10%,x,x,3%,13µM*
COc1ccc(CCNC(=O)c2cnn(-c3nccc(-c4cccs4)n3)c2C)cc1OC,x,25%,x,x,x,x
NSc1nc(N)c2nc(-c3ccccc3)c(-c3ccccc3)nc2n1,-10%,u,6%,-16%[46.1 µM],-25%,-5%
O=C1COc2ccc(-c3cc(-c4ccccc4)c4c(n3)-c3cc(Cl)ccc3OC4)cc2N1,x,-10%,x,8%[46.1 µM],10%,-18%[46.1 µM]
COc1cccc(NC(=O)CN(C)C(=O)c2cc(-c3ccco3)nc3ccccc23)c1,2%,-21%,17%,u,u,-12%
Cc1ccc(OCC(=O)Nc2ccccc2C(=O)OCc2cc(=O)n3c(C)csc3n2)cc1,x,-26%,x,x,-4%,29%[46.1 µM]
CC(=O)c1ccc(OCc2cc(C(=O)N3CCC(c4ccncc4)CC3)no2)cc1,u,u,-7%,x,45µM*,x
SMILES,HCV inhibitor,FMDV antiviral,RE007 growth inh,MARV entry inh,Sm TGR block,LASV entry inh
CCn1c2ccccc2c2cc(NC(=O)c3cccc([N+](=O)[O-])c3C)ccc21,4µM*,-9%,-4%,u,-21%,-28%
CCc1ccc(S(=O)(=O)c2cn(CC(=O)Nc3ccc(F)c(Cl)c3)c3ccccc3c2=O)cc1,x,7%,x,2%[46.1 µM],-1%,3%[46.1 µM]
COC1=C[C@H](C(=O)NCCNC(C)=O)[C@@]2(C)Cc3ccccc3[C@@H]2CC1=O,x,x,x,-20%[14.2 µM],x,u
COc1ccc(C(=O)Nc2ccc3c(c2)nc(CN2CCCC2)n3C)cc1,-14%,-15%,14%,17%[46.1 µM],2%,21%[46.1 µM]
OCC1OC(n2cnc3c(NCc4ccco4)ncnc32)C(O)C1O (stereo unspecified),u,-16%,3%,u,x,4.5µM*
COc1cc(C2c3cc4c(cc3CC3COC(=O)C32)OCO4)cc(OC)c1O (stereo unspecified),u,-12%,18%,u,x,u
C=CCn1c(SCc2ccc(C(=O)Nc3nccs3)cc2)nnc1-c1ccc(C)c(Cl)c1,8.9µM*,28µM*,x,u,1%,11µM*
O=C1C(=O)N(Cc2cccnc2)[C@@H](c2ccccn2)/C1=C(/O)c1ccc(F)cc1,x,x,x,22%,x,x
O=C(/C=C/c1ccco1)OCn1nnc2ccccc2c1=O,11%,15%,-11%,12%[46.1 µM],22µM*,5%
O=C(Nc1ccc2oc(-c3ccccc3F)nc2c1)c1ccc2c(c1)OCCO2,u,35µM*,16%,u,5%,0%
Cc1cc(C)n(C[C@@H]2CC(=O)N(c3cc(Cl)cc(Cl)c3)C2=O)n1,x,x,x,4%,x,x
CC(NCC(=O)Nc1cc(S(=O)(=O)N2CCCCCC2)ccc1Cl)c1ccccc1 (stereo unspecified),13µM*,u,-9%,x,9%,x
O=C1CSc2ccc(C(=O)Nc3cccc(S(=O)(=O)Nc4ccc(Br)cc4)c3)cc2N1,10µM*,-29%,6%,x,17%,x
Cc1nn(C)cc1C(C)NC(=O)c1cc(COc2cccc3cnccc23)on1 (stereo unspecified),u,20µM*,-8%,u,-14%,-26%
CCOc1ccc(N2CC(NC(=O)c3ccc(S(=O)(=O)N4CCCC4)cc3)CC2=O)cc1 (stereo unspecified),x,1%,x,x,11%,1%[46.1 µM]
CC(C)(C)c1ccc(C(=O)N2CCN(c3nc4ccccc4o3)CC2)cc1,10µM*,u,4%,x,0%,x
